Consider 5 compounds from PubChem BioAssay.

Active and inactive are the calls of the source. Unless noted, how the calls were made is not given here.

Assay [1] in a line: compounds binding Alexa647 anti-His antibody – biochemical, small-molecule microarray, 635 nm fluorescence, artefact control for SMM control protein annotation, primary screen (AID 1128).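 Further: score merges feature fluorescence with signal-to-noise for each printed compound spot.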 The note with it: higher = more signal.
The test system of assay [2] is Human papillomavirus type 1a E7 protein (residues 1-88). Kind of assay: HPV1a E7 small-molecule binders, primary screen, biochemical, small-molecule microarray, residues 1-88, 635 nm (AID 1129). The note with it: small-molecule microarray binding, fluorescence 635 nm; higher = more signal.
Assay [3] has as its target Focal adhesion kinase 1 (Homo sapiens) (UniProt Q05397). Kind of assay: PTK2 protein binding on printed compound slides – biochemical, small-molecule microarray, 635/667 nm fluorescence, BSA, DTT, primary screen (AID 1130).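 Further: composite of spot emission at 667 nm and signal to noise over triplicate slides.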 The note with it: 635 nm fluorescence, higher = more signal.
In assay [4] the test system is Fibrinogen (Alexa647-labelled). The experiment in a line: Alexa647-fibrinogen binding to printed small molecules – biochemical, small-molecule microarray, 635/667 nm fluorescence, artefact control for SMM control-protein annotation, profiling panel (AID 1131).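 Further: z-score merges 667 nm fluorescence with per-spot signal-to-noise over triplicate slides.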 The note with it: fibrinogen-A647 binding fluorescence, higher = more signal.
Assay [5] addresses Follistatin (Homo sapiens) (UniProt P19883). The experiment in a line: FST protein binding to printed compounds – biochemical, small-molecule microarray, 635/667 nm fluorescence, primary screen (AID 1132). The note with it: 635 nm fluorescence, higher = more signal.
Assay [6] addresses Fibroblast growth factor 2 (Homo sapiens) (UniProt P09038). Kind of assay: basic fibroblast growth factor binding to printed compounds – biochemical, small-molecule microarray, 635/667 nm fluorescence, primary screen (AID 1133). The note with it: FGF2, fluorescence 635/667, higher = more signal.
Assay [7] can be described thus: JC-1 mitochondrial potential readout, lung cancer cells – cell-based, A549, JC-1 fluorescence, basal, 24 h, 100 nL, profiling panel (AID 1138).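 Further: A549 lung adenocarcinoma cells under basal conditions with no added stimulus; test concentration not given here.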 The note with it: higher = more signal.
A further assay has as its system Lefty1. The experiment in a line: Lefty1 protein binding to printed compounds – biochemical, small-molecule microarray, 635/667 nm fluorescence, primary screen (AID 1139). The note with it: fluorescence 635/667, higher = more signal.
Assay [8] deals with wheat germ agglutinin (Triticum aestivum), Alexa647-labelled. The experiment in a line: Alexa647-WGA lectin binding to printed small molecules – biochemical, small-molecule microarray, 635/667 nm fluorescence, artefact control for SMM control-protein annotation, profiling panel (AID 1140).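 Further: score merges 667 nm feature emission with signal to noise over triplicate slides.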 The note with it: WGA-A647 binding, 635 nm fluorescence, higher = more signal.
The target in assay [9] is Luciferin 4-monooxygenase (Photinus pyralis) (UniProt P08659). The experiment in a line: inhibition of purified Photinus pyralis luciferase – biochemical, luminescence, purified enzyme, 2006 set, primary screen (AID 1141).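 Further: cell-free assay with purified firefly luciferase at 100 ng per well in PBS; test concentration not given here.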 The note with it: purified firefly luciferase, SteadyGlo luminescence, 30 min; higher = more signal, called active from +8 up or from −8 down.
Luciferin 4-monooxygenase (Photinus pyralis), sequence (P08659 whole entry, looked up): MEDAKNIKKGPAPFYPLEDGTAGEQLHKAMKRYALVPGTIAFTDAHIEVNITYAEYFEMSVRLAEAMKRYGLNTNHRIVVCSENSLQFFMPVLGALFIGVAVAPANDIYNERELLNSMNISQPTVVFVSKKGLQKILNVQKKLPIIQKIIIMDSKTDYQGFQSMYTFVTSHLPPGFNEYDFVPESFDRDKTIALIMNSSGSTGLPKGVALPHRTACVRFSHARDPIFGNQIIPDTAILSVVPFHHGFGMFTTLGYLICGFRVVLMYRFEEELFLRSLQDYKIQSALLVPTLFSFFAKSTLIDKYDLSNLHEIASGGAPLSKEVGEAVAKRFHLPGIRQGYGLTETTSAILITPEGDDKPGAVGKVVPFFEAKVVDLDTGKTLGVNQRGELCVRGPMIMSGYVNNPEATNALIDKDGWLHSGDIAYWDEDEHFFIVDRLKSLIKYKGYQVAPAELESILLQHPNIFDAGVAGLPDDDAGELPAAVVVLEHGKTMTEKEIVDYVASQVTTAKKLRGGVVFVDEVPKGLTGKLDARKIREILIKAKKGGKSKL
The subject of assay [10] is Wnt5a (protein binding on small-molecule microarray). The experiment in a line: small molecules binding Wnt5a protein – biophysical, small-molecule microarray, 635/667 nm fluorescence, primary screen (AID 1142).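 Further: fluorescence read at 667 nm with signal to noise per printed feature.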 The note with it: 635 nm fluorescence, higher = more signal.
The nature of assay [11]: ATP-based viability of Huh7 replicon cells – cell-based, CellTiter-Glo luminescence, basal, 48 h, cytotoxicity control for HCV replication inhibitor project, primary screen (AID 1143).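 Further: Huh7 hepatoma cells carrying a hepatitis C replication reporter with no stimulus; test concentration not given here.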 The note with it: higher = more signal, called active from +8 up or from −8 down.
Assay [12] can be described thus: Pseudomonas biofilm growth suppression – PAO1 strain, BacTiter-Glo luminescence, LB-PBS, primary screen (AID 1144). The note with it: P. aeruginosa PAO1 biofilm, 12 h, higher = more signal.
Assay [13] is described as follows: basal CRE-LacZ reporter activity in PC12 – cell-based, unstimulated, primary screen (AID 1145). The note with it: no forskolin, luminescence, 4.5 h, higher = more signal, called active from +8 up or from −8 down.
The nature of assay [14]: forskolin-driven CRE-LacZ activity in PC12 – cell-based, CRE-LacZ reporter, forskolin-stimulated, primary screen (AID 1146).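 Further: PC12 cells with 6xCRE LacZ reporter stimulated by forskolin 10 µM; beta-galactosidase reporter signal reflecting CREB driven transcription.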 The note with it: luminescence, 4.5 h, higher = more signal, called active from +8 up or from −8 down.
The target in assay [15] is Streptavidin (Streptomyces avidinii) (UniProt P22629). Kind of assay: compounds binding control protein streptavidin – biophysical, small-molecule microarray, 635/667 nm fluorescence, artefact control for SMM compound annotation, primary screen (AID 1147).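 Further: signal reflects streptavidin binding to arrayed compounds as a control protein.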 The note with it: higher = more signal.
Streptavidin (Streptomyces avidinii), sequence (P22629 whole entry, looked up): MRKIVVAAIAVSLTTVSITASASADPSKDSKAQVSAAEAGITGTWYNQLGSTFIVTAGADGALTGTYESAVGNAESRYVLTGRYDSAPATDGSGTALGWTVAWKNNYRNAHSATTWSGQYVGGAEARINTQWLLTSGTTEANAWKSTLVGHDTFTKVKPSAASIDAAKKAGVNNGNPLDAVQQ
Assay [16] can be described thus: probe aInhba binding on compound microarray – biochemical, small-molecule microarray, 635/667 nm fluorescence, primary screen (AID 1148).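 Further: score merges 667nm spot fluorescence with signal-to-noise for antibody binding to printed compounds.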 The note with it: higher = more signal.
Assay [17] concerns the target Torsin-1A (Homo sapiens) (UniProt O14656). The experiment in a line: TOR1A wild-type binding on microarray – cell lysate, small-molecule microarray, lysate, 635/667 nm, primary screen (AID 1149). The note with it: COS7 hTOR1A-WT lysate, 635 nm fluorescence, higher = more signal.
For assay [18] the target is unchanged. The experiment in a line: torsin A mutant lysate binding on microarrays – cell lysate, small-molecule microarray, COS7 lysate, 635/667 nm fluorescence, primary screen (AID 1150).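 Further: score pools 667 nm emission and signal to noise measuring lysate protein binding.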 The note with it: COS7 hTOR1A mutant lysate, 635 nm fluorescence, higher = more signal.
The subject of assay [19] is Sonic hedgehog protein (Shh). Kind of assay: Sonic hedgehog microarray binding compounds – biochemical, small-molecule microarray, 635/667 nm fluorescence, primary screen (AID 1151).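 Further: Shh protein binding to compounds spotted on small-molecule microarray slides; score combines spot fluorescence intensity with signal-to-noise across triplicate slides.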 The note with it: 635 nm fluorescence, higher = more signal.

Focal adhesion kinase 1 (Homo sapiens), sequence (Q05397 whole entry, looked up): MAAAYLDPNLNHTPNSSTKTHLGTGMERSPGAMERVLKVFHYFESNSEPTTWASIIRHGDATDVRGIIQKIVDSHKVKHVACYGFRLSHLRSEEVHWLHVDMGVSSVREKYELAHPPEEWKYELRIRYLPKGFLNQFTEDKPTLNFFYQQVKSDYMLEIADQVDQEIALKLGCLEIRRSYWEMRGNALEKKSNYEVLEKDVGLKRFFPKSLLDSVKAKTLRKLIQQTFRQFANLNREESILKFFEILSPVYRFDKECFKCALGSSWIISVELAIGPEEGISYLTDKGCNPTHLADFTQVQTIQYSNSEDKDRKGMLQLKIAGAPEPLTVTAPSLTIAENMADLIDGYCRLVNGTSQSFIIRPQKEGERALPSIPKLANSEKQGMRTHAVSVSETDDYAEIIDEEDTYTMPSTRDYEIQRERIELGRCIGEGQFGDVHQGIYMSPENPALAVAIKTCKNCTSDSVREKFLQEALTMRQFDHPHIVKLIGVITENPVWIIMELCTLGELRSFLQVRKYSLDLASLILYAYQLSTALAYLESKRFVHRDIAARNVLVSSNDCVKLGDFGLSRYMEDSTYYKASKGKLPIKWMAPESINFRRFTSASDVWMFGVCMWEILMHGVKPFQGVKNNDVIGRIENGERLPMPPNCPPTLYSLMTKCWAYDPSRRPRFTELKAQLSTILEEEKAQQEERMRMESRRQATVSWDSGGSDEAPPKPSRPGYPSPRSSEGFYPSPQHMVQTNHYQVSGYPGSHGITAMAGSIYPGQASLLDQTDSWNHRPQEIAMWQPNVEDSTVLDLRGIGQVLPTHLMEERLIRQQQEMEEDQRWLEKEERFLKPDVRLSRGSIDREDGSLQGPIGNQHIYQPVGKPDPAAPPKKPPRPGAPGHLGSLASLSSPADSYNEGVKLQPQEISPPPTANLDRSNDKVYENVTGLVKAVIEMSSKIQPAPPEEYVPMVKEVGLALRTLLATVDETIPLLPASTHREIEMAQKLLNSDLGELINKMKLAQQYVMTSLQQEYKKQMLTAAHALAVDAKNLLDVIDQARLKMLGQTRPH
Fibroblast growth factor 2 (Homo sapiens), sequence (P09038 whole entry, looked up): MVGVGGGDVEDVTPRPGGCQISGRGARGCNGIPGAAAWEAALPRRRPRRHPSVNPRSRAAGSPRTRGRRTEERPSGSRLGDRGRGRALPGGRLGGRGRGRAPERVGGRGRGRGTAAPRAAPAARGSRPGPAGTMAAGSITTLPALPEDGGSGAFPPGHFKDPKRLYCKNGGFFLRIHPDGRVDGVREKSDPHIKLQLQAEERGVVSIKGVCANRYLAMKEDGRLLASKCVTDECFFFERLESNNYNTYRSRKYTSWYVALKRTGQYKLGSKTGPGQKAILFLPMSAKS
Torsin-1A (Homo sapiens), sequence (O14656 whole entry, looked up): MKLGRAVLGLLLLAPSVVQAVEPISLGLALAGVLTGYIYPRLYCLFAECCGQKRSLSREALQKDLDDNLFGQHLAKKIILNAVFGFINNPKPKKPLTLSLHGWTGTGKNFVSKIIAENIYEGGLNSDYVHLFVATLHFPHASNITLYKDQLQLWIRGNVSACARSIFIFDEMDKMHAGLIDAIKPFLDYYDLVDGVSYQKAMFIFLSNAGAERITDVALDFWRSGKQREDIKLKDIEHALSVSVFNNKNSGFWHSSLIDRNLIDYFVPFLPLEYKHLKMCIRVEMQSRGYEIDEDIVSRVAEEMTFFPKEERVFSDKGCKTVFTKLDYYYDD
Follistatin (Homo sapiens), sequence (P19883 whole entry, looked up): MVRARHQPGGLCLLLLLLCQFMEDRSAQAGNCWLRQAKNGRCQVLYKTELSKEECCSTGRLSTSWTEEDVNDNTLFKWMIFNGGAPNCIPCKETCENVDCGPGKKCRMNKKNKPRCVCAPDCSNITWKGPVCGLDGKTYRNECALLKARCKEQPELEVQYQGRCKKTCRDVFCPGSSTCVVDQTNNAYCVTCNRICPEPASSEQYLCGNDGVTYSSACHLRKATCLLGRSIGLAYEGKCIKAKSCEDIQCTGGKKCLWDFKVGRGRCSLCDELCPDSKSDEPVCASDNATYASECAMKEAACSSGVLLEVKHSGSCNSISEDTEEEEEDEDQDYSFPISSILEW

With `Cc1c(NC(=O)/C(C#N)=C/c2ccccc2Cl)c(=O)n(-c2ccccc2)n1C`, the composite z-score was 0.228 in [1]; 0.654 in assay [2]; -0.0387 in assay [3]; 0.425 in assay [4]; 0.255 in [5]; -0.0318 in assay [6]. The composite z-score in the assay on Lefty1 is -0.0835; in assay [8] it was 0.195; in assay [10] it was 0.27; in assay [15] it was 1.73; in [16], -0.0195; with Torsin-1A (Homo sapiens) [17], 0.461. In addition, the composite z-score with Torsin-1A (Homo sapiens) [18] was 0.159; in assay [19], 0.0651. In addition, the z-score was 0.886 in assay [7]; -0.805 (inactive) in [9]; -2.11 (inactive) in assay [11]; -0.543 (inactive) in assay [12]; -0.321 (inactive) in assay [13]; -1.21 (inactive) in assay [14].
Turning to `[N-]=[N+]=NCc1ccccc1[C@@H]1OC(c2ccc(OCCCO)cc2)=N[C@]1(Cc1ccccc1N=[N+]=[N-])C(=O)N1CCCCC1`, the composite z-score in assay [1] was found to be 1.97; in assay [2], 1.24; in [3] it was 0.182; in assay [4] it was 0.816; in assay [5] it was 0.845; in [6], 0.483. For the same compound, the composite z-score in the assay on Lefty1 came out at 0.082; in assay [8], 0.756; in assay [10], 0.0032; in assay [15] it was 1.58; in assay [16], 0.329; in the assay with Torsin-1A (Homo sapiens) [17], 0.133. Moreover, the composite z-score with Torsin-1A (Homo sapiens) [18] was determined as 1.31; in assay [19], 0.0257. Moreover, the z-score is 0.909 in assay [7]; -1.61 (inactive) in assay [9]; -1.91 (inactive) in [11]; -0.166 (inactive) in [12]; -0.753 (inactive) in [13]; -0.189 (inactive) in assay [14].
Consider `C=CCNC(=O)[C@H]1[C@@H]2C(=O)O[C@@H](c3ccccc3)[C@@H](c3ccccc3)N2[C@@H](c2ccc(OCCO)cc2)[C@]12C(=O)Nc1ccc(C#CCNC(N)=O)cc12`, for which the composite z-score is -0.293 in assay [1]; 1.15 in assay [2]; 0.0494 in [3]; 0.936 in assay [4]; 1.41 in [5]; 1.05 in [6]. Also, the composite z-score in the assay with Lefty1 stood at 0.767; in assay [8] it was 0.912; in assay [10], 0.314; in [15] it was 0.756; in assay [16], 0.0857; with Torsin-1A (Homo sapiens) [17], 0.207. For the same compound, the composite z-score was 0.125 with Torsin-1A (Homo sapiens) [18] and 1.61 in [19]. In addition, the z-score in assay [7] was -0.837; in [9], -0.0338 (inactive); in assay [11], -0.384 (inactive); in assay [12], -0.78 (inactive); in assay [13], 0.559 (inactive); in assay [14], 0.123 (inactive).
In the case of `CCCNC(=O)[C@@]1(Sc2ccc(C)cc2)CC(=O)N(C(C)C)[C@@H]1c1ccc(CO)cc1I`, the composite z-score in assay [1] is -0.139; in assay [2], -0.435; in assay [3], -0.288; in assay [4], -0.678; in [5], -1.21; in assay [6], -1.5. In addition, the composite z-score with Lefty1 was -1.96; in assay [8], -0.831; in [10], -0.272; in assay [15] it was -1; in assay [16], -0.186; in the assay with Torsin-1A (Homo sapiens) [17] it was 0.0671. Also, the composite z-score is 0.157 with Torsin-1A (Homo sapiens) [18] and -0.42 in assay [19]. In addition, the z-score in assay [7] is 0.794; in assay [9], -0.121 (inactive); in [11], -1.07 (inactive); in assay [12] it was 0.767 (inactive); in assay [13], -0.412 (inactive); in assay [14] it was 0.892 (inactive).
In the case of `COc1ccc([Si](C)(C)[C@H]2[C@H](CCO)O[C@@]3(C(=O)N(Cc4ccccc4)c4ccc(N5CCOC5=O)cc43)[C@@H]2C)cc1`, the composite z-score in assay [1] was determined as 0.783; in assay [2] it was 0.981; in assay [3] it was 0.0096; in assay [4] it was 0.773; in [5], 0.701; in assay [6] it was 1.11. Also, the composite z-score with Lefty1 is 0.385; in assay [8] it was 0.986; in assay [10], 0.0771; in [15] it was 1; in assay [16], 0.0756; in the assay with Torsin-1A (Homo sapiens) [17], -0.112. In addition, the composite z-score is -0.12 with Torsin-1A (Homo sapiens) [18] and 1.16 in assay [19]. Besides, the z-score in [7] was 0.571; in assay [9] it was 0.446 (inactive); in [11], -4.87 (inactive); in [12], -0.521 (inactive); in [13], 2.11 (inactive); in assay [14], -0.726 (inactive).
